In PubChem BioAssay AID1159580 (chemical genetic matrix, 2015):
Values joined by “and” are separate entries in the source; they are usually repeats but may differ in a detail not shown here. Equal entries are not always repeated. Among all 5,500 compounds or so, about 2,000 (36%) were called active. Roughly 18% stayed inconclusive and do not appear here. Rule as the data show it: active = normalized growth mostly below about 0.91 (no sharp cut-off); inconclusive = no clear call, values can overlap the other calls; inactive = mostly above about 0.92. The list shows a part of the results.

Assay: chemical genetic growth profiling, strain panel (AID 1159580);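 also: tested at 20 µM; growth read once vehicle control cultures reached saturation at 30 °C; 1 = growth at the plate median or of vehicle wells; lower values mean less growth of the strain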
Details: S. cerevisiae deletion strains, growth OD
[1] = locus YHR030C, strain SLT2, stronger effect = lower value
[2] = locus YHR079C, strain IRE1, stronger effect = lower value
[3] = locus YJL095W, strain BCK1, stronger effect = lower value
[4] = locus YJR066W, strain TOR1, stronger effect = lower value
[5] = locus YLR113W, strain HOG1, stronger effect = lower value
[6] = locus YNL183C, strain NPR1, stronger effect = lower value
[7] = locus YOR231W, strain MKK1, stronger effect = lower value
[8] = locus YPL256C, strain CLN2, stronger effect = lower value

Measured: normalized growth

CC(C)=CCC/C(C)=C/COc1ccc2ccc(=O)oc2c1
inactive: locus YAL021C, strain ccr4, stronger effect = lower value 0.994 | locus YAL026C, strain drs2, stronger effect = lower value 0.999 | locus YAL030W, strain snc1, stronger effect = lower value 0.986 | locus YBL061C, strain skt5, stronger effect = lower value 0.985 | locus YBR009C, strain hhf1, stronger effect = lower value 0.976 | locus YBR023C, strain chs3, stronger effect = lower value 0.982 | locus YBR171W, strain sec66, stronger effect = lower value 0.981 | locus YBR231C, strain swc5, stronger effect = lower value 0.996 | locus YBR279W, strain paf1, stronger effect = lower value 0.99 | locus YCL011C, strain gbp2, stronger effect = lower value 0.978 | locus YCL016C, strain dcc1, stronger effect = lower value 0.988 | locus YCL061C, strain MRC1, stronger effect = lower value 1 | locus YCL069W, strain vba3, stronger effect = lower value 0.985 | locus YCR088W, strain abp1, stronger effect = lower value 0.99 | locus YDL005C, strain med2, stronger effect = lower value 1 | locus YDL040C, strain nat1, stronger effect = lower value 0.986 | locus YDR001C, strain nth1, stronger effect = lower value 0.993 | locus YDR069C, strain doa4, stronger effect = lower value 0.998 | locus YDR137W, strain rgp1, stronger effect = lower value 0.893 | locus YDR159W, strain sac3, stronger effect = lower value 1.01 | locus YDR195W, strain ref2 1.04 | locus YDR297W, strain sur2, stronger effect = lower value 0.984 | locus YDR334W, strain swr1, stronger effect = lower value 0.992 | locus YDR335W, strain msn5, stronger effect = lower value 1 | locus YDR392W, strain spt3, stronger effect = lower value 0.952 | locus YEL003W, strain gim4, stronger effect = lower value 0.997 | locus YEL037C, strain rad23, stronger effect = lower value 0.991 | locus YEL061C, strain CIN8 (second series), stronger effect = lower value 0.993 | locus YER015W, strain faa2, stronger effect = lower value 1 | locus YER016W, strain bim1, stronger effect = lower value 0.986 | locus YER111C, strain swi4, stronger effect = lower value 1 | locus YER155C, strain BEM2 (second series), stronger effect = lower value 0.999 | locus YFR010W, strain ubp6, stronger effect = lower value 1 | locus YGL167C, strain pmr1, stronger effect = lower value 0.985 | locus YGL173C, strain kem1, stronger effect = lower value 0.99 | locus YGL227W, strain vid30, stronger effect = lower value 0.992 | locus YGL240W, strain doc1, stronger effect = lower value 0.999 | locus YGL253W, strain hxk2, stronger effect = lower value 0.994 | locus YHR013C, strain ard1, stronger effect = lower value 0.971 | locus YHR027C, strain rpn1, stronger effect = lower value 0.998 | [1] 0.948 | [2] 0.969 | locus YHR142W, strain chs7, stronger effect = lower value 0.962 | locus YJL092W, strain hpr5, stronger effect = lower value 1 | locus YJL095W, strain BCK1 (second series), stronger effect = lower value 0.987 | [3] 0.937 | locus YJL115W, strain asf1, stronger effect = lower value 1 | locus YJL129C, strain trk1, stronger effect = lower value 0.911 | locus YJL154C, strain vps35, stronger effect = lower value 0.99 | locus YJL164C, strain tpk1, stronger effect = lower value 0.966 | locus YJL166W, strain qcr8, stronger effect = lower value 0.99 | locus YJL187C, strain SWE1, stronger effect = lower value 0.99 | [4] 0.932 | locus YKL160W, strain elf1, stronger effect = lower value 0.976 | locus YKR026C, strain gcn3, stronger effect = lower value 0.99 | locus YKR091W, strain srl3, stronger effect = lower value 0.985 | locus YLL001W, strain dnm1, stronger effect = lower value 1 | locus YLL026W, stronger effect = lower value 0.984 | locus YLL041C, strain sdh2, stronger effect = lower value 0.983 | locus YLR027C, strain aat2, stronger effect = lower value 0.974 | [5] 0.944 | locus YLR221C, strain rsa3, stronger effect = lower value 0.976 | locus YLR258W, strain gsy2, stronger effect = lower value 0.981 | locus YLR262C, strain YPT6 (second series), stronger effect = lower value 0.932 | locus YLR320W, strain mms22, stronger effect = lower value 0.974 | locus YLR342W, strain FKS1, stronger effect = lower value 0.97 | locus YLR357W, strain rsc2, stronger effect = lower value 1.01 | locus YLR370C, strain arc18, stronger effect = lower value 0.999 | locus YLR384C, strain iki3, stronger effect = lower value 0.992 | locus YML120C, strain ndi1, stronger effect = lower value 0.973 | locus YMR058W, strain fet3, stronger effect = lower value 1 | locus YMR125W, strain sto1, stronger effect = lower value 0.996 | locus YMR129W, stronger effect = lower value 0.993 | locus YMR205C, strain PFK2, stronger effect = lower value 0.96 | locus YMR231W, strain pep5, stronger effect = lower value 0.965 | locus YNL071W, strain lat1, stronger effect = lower value 0.965 | [6] 0.912 | locus YNL209W, strain ssb2, stronger effect = lower value 0.983 | locus YNL248C, strain rpa49, stronger effect = lower value 0.981 | locus YNL322C, strain KRE1 (second series), stronger effect = lower value 0.994 | locus YNR049C, strain mso1, stronger effect = lower value 0.996 | locus YOR001W, strain rrp6, stronger effect = lower value 0.989 | locus YOR070C, strain gyp1, stronger effect = lower value 0.983 | locus YOR080W, strain dia2, stronger effect = lower value 0.997 | locus YOR083W, strain WHI5, stronger effect = lower value 0.978 | locus YOR106W, strain vam3, stronger effect = lower value 0.933 | [7] 0.968 | locus YOR265W, strain rbl2, stronger effect = lower value 0.973 | locus YOR270C, strain vph1, stronger effect = lower value 0.896 | locus YOR290C, strain snf2, stronger effect = lower value 0.968 | locus YPL051W, strain arl3, stronger effect = lower value 0.987 | locus YPL078C, strain atp4, stronger effect = lower value 0.983 | locus YPL106C, strain sse1, stronger effect = lower value 1.01 | locus YPL240C, strain hsp82, stronger effect = lower value 0.992 | [8] 0.917

COc1cc2ccc(=O)oc2c(O)c1O
active: locus YKL009W, strain mrt4, stronger effect = lower value 1.13 [resistant]
inactive: locus YBR021W, strain FUR4, stronger effect = lower value 1.03 | locus YBR229C, strain ROT2, stronger effect = lower value 0.957 | locus YCL029C, strain bik1, stronger effect = lower value 1.01 | locus YDL035C, strain GPR1, stronger effect = lower value 1.01 | locus YDL074C, strain BRE1, stronger effect = lower value 1.05 | locus YDL101C, strain DUN1, stronger effect = lower value 0.984 | locus YDL185W, strain tfp1, stronger effect = lower value 0.983 | locus YDL192W, strain arf1, stronger effect = lower value 1 | locus YDR101C, strain arx1, stronger effect = lower value 1.01 | locus YDR162C, strain NBP2, stronger effect = lower value 0.934 | locus YDR318W, strain mcm21, stronger effect = lower value 0.992 | locus YDR388W, stronger effect = lower value 1 | locus YDR502C, strain sam2, stronger effect = lower value 0.986 | locus YEL061C, strain CIN8, stronger effect = lower value 0.995 | locus YER110C, stronger effect = lower value 0.995 | locus YER155C, strain BEM2, stronger effect = lower value 1.03 | locus YER167W, strain BCK2, stronger effect = lower value 1.01 | locus YGL078C, strain dbp3, stronger effect = lower value 1.01 | locus YGL086W, strain mad1, stronger effect = lower value 1.04 | locus YGL248W, strain PDE1, stronger effect = lower value 0.979 | locus YGR078C, strain PAC10, stronger effect = lower value 0.98 | locus YGR135W, strain pre9, stronger effect = lower value 0.966 | locus YGR252W, strain gcn5, stronger effect = lower value 0.959 | [1] 1.01 and 1.04 | locus YHR079C, strain IRE1 (second series), stronger effect = lower value 0.996 | [2] 1.03 | locus YHR094C, strain hxt1, stronger effect = lower value 0.987 | locus YHR129C, strain ARP1, stronger effect = lower value 0.995 | locus YHR200W, strain rpn10, stronger effect = lower value 0.988 | locus YIL066C, strain RNR3, stronger effect = lower value 0.996 | locus YIL073C, strain SPO22, stronger effect = lower value 0.997 | locus YIL125W, strain kgd1, stronger effect = lower value 1 | locus YIR030C, strain dcg1, stronger effect = lower value 1 | [3] 0.956 and 1.01 | locus YJL134W, strain LCB3, stronger effect = lower value 1 | locus YJL168C, strain set2, stronger effect = lower value 0.992 | locus YJL187C, strain SWE1 (second series), stronger effect = lower value 0.991 | locus YJR043C, strain POL32, stronger effect = lower value 1.01 | [4] 0.978 | locus YJR075W, strain HOC1, stronger effect = lower value 1.01 | locus YKL068W, stronger effect = lower value 0.982 | locus YKL085W, strain MDH1 (second series), stronger effect = lower value 1 | locus YKL085W, strain MDH1, stronger effect = lower value 1 | locus YKR001C, strain vps1, stronger effect = lower value 1 | locus YLR039C, strain RIC1, stronger effect = lower value 1 | locus YLR058C, strain SHM2, stronger effect = lower value 1 | locus YLR102C, strain apc9, stronger effect = lower value 1 | [5] 0.984 | locus YLR262C, strain YPT6, stronger effect = lower value 0.955 | locus YLR268W, strain sec22, stronger effect = lower value 1.03 | locus YLR330W, strain CHS5, stronger effect = lower value 1 | locus YLR342W, strain FKS1 (second series), stronger effect = lower value 1.06 | locus YLR371W, strain rom2, stronger effect = lower value 0.981 | locus YLR418C, strain cdc73, stronger effect = lower value 0.971 | locus YML016C, strain PPZ1, stronger effect = lower value 0.996 | locus YML032C, strain rad52, stronger effect = lower value 1.01 | locus YML124C, strain tub3, stronger effect = lower value 0.997 | locus YMR078C, strain ctf18, stronger effect = lower value 0.991 | locus YMR223W, strain ubp8, stronger effect = lower value 1.01 | locus YMR307W, strain GAS1, stronger effect = lower value 1.05 | locus YNL067W, strain RPL9B, stronger effect = lower value 0.983 | locus YNL128W, strain TEP1, stronger effect = lower value 0.96 | [6] 0.976 | locus YNL233W, strain BNI4, stronger effect = lower value 1 | locus YNL250W, strain rad50, stronger effect = lower value 1 | locus YNL271C, strain bni1, stronger effect = lower value 1 | locus YNL298W, strain CLA4, stronger effect = lower value 0.997 | locus YNL307C, strain MCK1, stronger effect = lower value 1.01 | locus YNL322C, strain KRE1, stronger effect = lower value 0.99 | locus YNR052C, strain pop2, stronger effect = lower value 0.993 | locus YOL006C, strain TOP1, stronger effect = lower value 1.11 | locus YOL012C, strain htz1 0.802 | locus YOL147C, strain pex11, stronger effect = lower value 1.01 | locus YOR061W, strain CKA2, stronger effect = lower value 0.988 | locus YOR069W, strain VPS5, stronger effect = lower value 1.01 | locus YOR136W, strain idh2, stronger effect = lower value 1.01 | locus YOR144C, strain elg1, stronger effect = lower value 0.994 | locus YOR184W, strain ser1, stronger effect = lower value 0.983 | [7] 1.01 | locus YOR316C, strain cot1, stronger effect = lower value 0.997 | [8] 1.03 | locus YPR119W, strain clb2, stronger effect = lower value 0.991 | locus YPR141C, strain kar3, stronger effect = lower value 0.997 | locus YPR163C, strain tif3, stronger effect = lower value 0.985 | locus YPR167C, strain met16, stronger effect = lower value 0.994 | strain wtn01, stronger effect = lower value 1.03
